Test results reported in the supplement of paper PMC7156485.
± gives the standard deviation of the averaged measurements.

Assays:
Details in all cases: concentration: 10 µM; 24 h
[1] = test system: HCC1569; test: cell number relative to DMSO (% of DMSO); higher = more cells (less growth inhibition / toxicity)
How it was run: (§1)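 Treatment: HCC1569 and TDF cells, 800 per well in 384-well plates with RPMI and 10% FBS, were given compounds at 10 µM for 24 h at 37 °C, in triplicate. Readout: after 3.7% formaldehyde fixation, cells were stained with a rabbit anti-H1.0 antibody, an AlexaFluor 647 secondary and DAPI. Reported values are H1.0 nuclear intensity or cell number as percent of the plate control, taken as the median of replicates, with positional smoothing for HCC1569.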

[2] = test system: TDF; test: as above
How it was run: as §1

[3] = test system: TDF; test: H1.0 immunofluorescence intensity relative to DMSO (% of DMSO); higher = stronger H1.0 induction, active = 120 or more
How it was run: as §1

[4] = test system: HCC1569; test: H1.0 immunofluorescence intensity relative to DMSO (% of DMSO); higher = stronger H1.0 induction, active = 140 or more
How it was run: as §1
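For H1.0 immunofluorescence intensity relative to DMSO in this document: TDF is a line of transformed human dermal fibroblasts of mesenchymal origin.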
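For cell number relative to DMSO in this document: TDF denotes transformed human dermal fibroblasts of mesenchymal origin.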

Row | SMILES | cell number [1] | cell number [2] | H1.0 immunofluorescence intensity [3] | H1.0 immunofluorescence intensity [4]
1 | CCCCCCCCCCCCCCCCCCOCC(COP(=O)([O-])OCC[N+](C)(C)C)OC (stereo not drawn) [1-Octadecyl-2-methylglycero-3 PC] | 105 | 100 | 96.6 (inactive) | 101 (inactive)
2 | O=C1NC(=O)c2c1c1c3ccccc3[nH]c1c1[nH]c3cc(Br)ccc3c21 [Cdk4 Inhibitor] | 74.2 | 63.5 | 91.2 (inactive) | 208 (active)
3 | CC(C)(C)C1(O)CCN2CC3c4ccccc4CCc4cccc(c43)C2C1.Cl (racemic) | 105 | 111 | 88.7 (inactive) | 91 (inactive)
4 | COC(=O)c1ccc(O)c2[nH]c3c(C=O)c(O)cc(=O)c-3nc12 [Lomofungin] | 105 | 117 | 94.3 (inactive) | 101 (inactive)
5 | NC(=S)NCCCC(N)C(=O)O (stereo not drawn) [Thiocitrulline] | 104 | 112 | 91.5 (inactive) | 95.7 (inactive)
6 | COC(=O)c1sccc1S(=O)(=O)Nc1ccc(Nc2ccccc2)cc1OC | 99.7 | 92.5 | 88.2 (inactive) | 112 (inactive)
7 | CCOC(=O)c1ncn2c1CN(C)C(=O)c1cc(F)ccc1-2 [Flumazenil] | 104 ± 7.3 | 97.3 ± 3.1 | 98.2 (inactive) | 93.6 (inactive)
8 | CCCCCCCCCCCCCCCCOCC(COCC(F)(F)F)OP(=O)([O-])OC.[Li+] (stereo not drawn) | 102 | 93.8 | 99.5 (inactive) | 92.3 (inactive)
9 | Cc1nc(-c2ccccc2)c(-c2ccncc2)o1 | 99.2 | 116 | 94.1 (inactive) | 103 (inactive)
10 | O=C1Nc2ccc(Cl)cc2C1=Cc1cc(Cl)c(O)c(Cl)c1 [PKR Inhibitor, Negative Control] | 101 | 98.8 | 95.1 (inactive) | 128 (inactive)
11 | CCOC(=O)C(CCc1ccccc1)NC(C)C(=O)N1CCCC1C(=O)O (stereo not drawn) [Enalapril] | 104 | 106 | 98.8 (inactive) | 118 (inactive)
12 | CNCCCC12CCC(c3ccccc31)c1ccccc12.Cl [Maprotiline hydrochloride] | 97.8 | 102 | 106 (inactive) | 99.1 (inactive)
13 | CC(=O)OCC[N+](C)(C)C [Acetylcholine] | 106 | 103 | 100 (inactive) | 100 (inactive)
14 | NS(=O)(=O)c1ccc2c(c1)C1C=CCC1C(c1ccc(Br)cc1)N2 (stereo not drawn) | 102 | 91.3 | 95.3 (inactive) | 114 (inactive)
15 | CCCCCCCCOC(=O)C=Cc1ccc(O)c(O)c1 [n-Octyl caffeate] | 54.1 | 78.8 | 93.6 (inactive) | 120 (inactive)
16 | COCCCCC(=NOCCN)c1ccc(C(F)(F)F)cc1.O=C(O)C=CC(=O)O [Fluvoxamine maleate] | 98.6 | 97.1 | 95.3 (inactive) | 92.4 (inactive)
17 | Cc1coc2c1C(=O)C(=O)c1c-2ccc2c1CCCC2(C)C [Tanshinone IIA] | 85.3 ± 2.9 | 45.7 ± 6 | 113 (inactive) | 114 (inactive)
18 | O=C(c1ccc(OCCN2CCCCC2)cc1)c1c(-c2ccc(O)cc2)sc2cc(O)ccc12 [Raloxifene] | 95.5 | 105 | 102 (inactive) | 127 (inactive)
19 | CCCCCCC=CCCCCCCCC(=O)O [9(Z)-Hexadecenoic acid] | 98.8 | 104 | 97.9 (inactive) | 101 (inactive)
20 | Cc1cc(C(C)Nc2ccccc2)c2nc(N3CCOCC3)cc(=O)n2c1 (stereo not drawn) | 80.7 | 109 | 92.5 (inactive) | 136 (inactive)
21 | COc1ccc(-c2cc(=S)ss2)cc1 [Anethole trithione] | 93.6 | 104 | 98.2 (inactive) | 103 (inactive)
22 | COc1cc2c[n+](C)c3c4cc5c(cc4ccc3c2cc1OC)OCO5.[Cl-] | 85.3 | 34.7 | 138 (active) | 106 (inactive)
23 | O=C(c1cc2cc(O)ccc2[nH]1)c1cc2cc(O)ccc2[nH]1 [Flt-3 Inhibitor II] | 67.1 | 73 | 99.9 (inactive) | 195 (active)
24 | COc1cc(NC(C)CCCN)c2ncccc2c1 (stereo not drawn) [Primaquine] | 102 | 104 | 96.2 (inactive) | 113 (inactive)
25 | Cc1[nH]c2ccccc2c1CC(=O)N[C@@H](Cc1ccccc1)C(=O)N(C)c1ccccc1 | 100 | 109 | 88.8 (inactive) | 119 (inactive)
26 | N[C@@H](Cc1ccc(O)c(O)c1)C(=O)O [L-3,4-Dihydroxyphenylalanine] | 100 | 105 | 89.7 (inactive) | 90 (inactive)

Row | SMILES | cell number [1] | cell number [2] | H1.0 immunofluorescence intensity [3] | H1.0 immunofluorescence intensity [4]
27 | COc1ccc(S(=O)(=O)N(CCO)c2ccccc2CN(C)CC=Cc2ccc(Cl)cc2)cc1 | 74.4 | 86.7 | 103 (inactive) | 183 (active)
28 | CC(C)=CCC(O)C1=CC(=O)c2c(O)ccc(O)c2C1=O (stereo not drawn) [Shikonin] | 27 | 38.8 | 119 (inactive) | 111 (inactive)
29 | CC1CNc2c(cccc2S(=O)(=O)N[C@@H](CCCN=C(N)N)C(=O)N2CC[C@@H](C)C[C@@H]2C(=O)O)C1.O (stereo partly drawn) | 102 | 104 | 89.5 (inactive) | 105 (inactive)
30 | Cl.Cl.NCCCCN [Putrescine dihydrochloride] | 102 | 118 | 94.1 (inactive) | 98.2 (inactive)
31 | CN(C)CCOc1ccc(C(=C(CCCl)c2ccccc2)c2ccccc2)cc1 [Toremifene] | 97.2 | 104 | 102 (inactive) | 122 (inactive)
32 | Cl.Nc1c2c(nc3ccccc13)CCCC2 [9-Amino-1,2,3,4-tetrahydroacridine hydrochloride] | 105 | 103 | 94.8 (inactive) | 94.2 (inactive)
33 | CC(ONC(=O)c1cc(C(F)(F)F)cc(C(F)(F)F)c1)C(=O)Nc1ccc(Cl)cc1 (stereo not drawn) | 85.2 | 93.3 | 103 (inactive) | 144 (active)
34 | Cl.NC(N)=NC(=O)Cc1c(Cl)cccc1Cl [Guanfacine hydrochloride] | 104 | 114 | 86.8 (inactive) | 91.5 (inactive)
35 | COc1ccc(C2(C#N)CCC(C(=O)O)CC2)cc1OC1CCCC1 (stereo not drawn) | 105 | 99.6 | 98.8 (inactive) | 90.2 (inactive)
36 | CCCc1cc(C(N)=S)ccn1 [Prothionamide] | 106 | 97.3 | 99.4 (inactive) | 103 (inactive)
37 | CC1CC2C3CCC4=CC(=O)C=CC4(C)C3(F)C(O)CC2(C)C1(O)C(=O)CO (stereo not drawn) [Dexamethasone] | 100 | 102 | 81.6 (inactive) | 112 (inactive)
38 | C[C@@H](c1nc(-c2ccc(C#N)cc2)cs1)[C@](O)(Cn1cncn1)c1ccc(F)cc1F | 83.5 | 95 | 111 (inactive) | 129 (inactive)
39 | OCC1OC(n2cnc3c(Nc4ccccc4)ncnc32)C(O)C1O (stereo not drawn) [N6-Phenyladenosine] | 101 | 118 | 86.1 (inactive) | 104 (inactive)
40 | C[N+](C)(C)CCCCCC[N+](C)(C)C.[Br-].[Br-] [Hexamethonium bromide] | 104 | 103 | 98.5 (inactive) | 102 (inactive)
41 | CCN(CC)CCCCCCCCOC(=O)c1cc(OC)c(OC)c(OC)c1.Cl [TMB-8 hydrochloride] | 105 | 105 | 99.8 (inactive) | 84.2 (inactive)
42 | CC(C)Cn1cnc2c(N)nc3ccccc3c21 [Imiquimod] | 102 | 93.4 | 95.3 (inactive) | 108 (inactive)
43 | Cn1c(=O)c2[nH]cnc2n(C)c1=O [Theophylline] | 100 | 95.5 | 97 (inactive) | 103 (inactive)
44 | CCCCCCCCCCCCCCCCOCC(CO)OC (stereo not drawn) [1-Hexadecyl-2-O-methyl-glycerol] | 103 | 109 | 95.3 (inactive) | 98.4 (inactive)
45 | Cl.Cl.OCCN1CCN(CCC=C2c3ccccc3Sc3ccc(C(F)(F)F)cc32)CC1 [cis-(Z)-Flupenthixol dihydrochloride] | 86.1 | 102 | 102 (inactive) | 125 (inactive)
46 | COc1cc(-c2oc3cc(O)cc(O)c3c(=O)c2OC2OC(CO)C(O)C(O)C2O)cc(OC)c1O (stereo not drawn) [Syringetine-3-glucoside] | 102 | 93 | 101 (inactive) | 90.4 (inactive)
47 | Cc1[nH]c2ccccc2c1C1=C(NCCc2ccc(F)cc2)C(=O)N(C)C1=O | 82.4 | 59 | 137 (active) | 113 (inactive)
48 | O=C(NCc1ccc2c(c1)OCO2)c1c(Cl)cccc1Cl [N-(1,3-benzodioxol-5-ylmethyl)-2,6-dichlorobenzamide] | 97.3 | 103 | 97 (inactive) | 105 (inactive)
49 | O=C(CCCN1CC=C(n2c(=O)[nH]c3ccccc32)CC1)c1ccc(F)cc1 [Droperidol] | 107 | 98.1 | 91.1 (inactive) | 89.2 (inactive)
50 | Cl.NCCCC(N)(C(=O)O)C(F)F (racemic) [DL-alpha-Difluoromethylornithine hydrochloride] | 98.5 | 111 | 94.3 (inactive) | 92.7 (inactive)
51 | CCN(CC)CCOC(=O)c1ccc(N)cc1.Cl [Procaine hydrochloride] | 105 | 100 | 91.3 (inactive) | 97.8 (inactive)
52 | O=C1C(=Cc2ccc(O)c(O)c2)Oc2cc(O)ccc21 [Sulfuretine] | 98 | 102 | 93.3 (inactive) | 99.9 (inactive)
